“And” between values parts separate entries of the source, which are not always exact repeats. Equal values may be shown once. Results filed as inconclusive are left out. A structure can be active in one record and inactive in another. The source made the active and inactive calls. The call rests on the fitted dose curve; in most records, active means well fitted cell-killing curve with a large enough effect in the repeat runs; inconclusive means weak or mixed curves, or effect the other way; inactive means no such curve, though single readings can be large or run the other way.
Experiment: qHTS assay for identifying genotoxic compounds that show differential cytotoxicity against isogenic chicken DT40 cell lines with known DNA damage response pathways - wild type cell line (AID 743012); further: nearly all actives have a fitted effect of over 60% in size
Conditions: DT40 wild type chicken cells viability, CellTiter-Glo, 40 h; series mostly up to 68.4 µM; activity change, negative = cytotoxicity: at the top concentration
In short: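 Endpoint: CellTiter-Glo luminescence, 30 min RT. Cells: wild type DT40, 300/well. Exposure: compounds in DMSO, 40 h, 37 C/5% CO2, after ~0.5 h pre-incubation.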
On the % scale 0 is the no-effect control and ±100 the full control effect; potency means the concentration at half of the fitted maximal effect.

Which “activity change, negative = cytotoxicity” value does the source give for `O=C(CBr)OCc1ccccc1` here?
Its value is -0.428% (inactive).

With `C=CC(=O)OC(C)(C)C` as the compound, how does the “activity change, negative = cytotoxicity” value read?
Its value is -2.62% (inactive).

With `C(=NC1CCCCC1)=NC1CCCCC1` as the compound, how does the Potency read?
The Potency was “inactive and 15.4 µM (active)”.

With `Cn1cc[n+](C)c1` (tested in a mixture with another compound) as the compound, how does the “activity change, negative = cytotoxicity” value read?
Its value is -2.39% [at 95 µM] (inactive).

For `CNC(C)Cc1ccccc1OC` (stereo unspecified), which “activity change, negative = cytotoxicity” value is on record?
The value was -2.01% (inactive).

Which Potency does the source give for `O=[Se]=O` here?
Its Potency is 0.541 µM (active).

For `ClCC(Br)CBr` (stereo unspecified), which “activity change, negative = cytotoxicity” value is on record?
Its value is -1.46% (inactive).

Which “activity change, negative = cytotoxicity” value does the source give for `ClCCCCBr` here?
The value was -3.27% [at 95 µM] (inactive).

Which Potency does the source give for `CCOP(=S)(OCC)SCn1nnc2ccccc2c1=O` here?
Its Potency is 7.7 µM (active).

For `CC(O)(CS(=O)(=O)c1ccc(F)cc1)C(=O)Nc1ccc(C#N)c(C(F)(F)F)c1` (stereo unspecified), which Potency is on record?
The Potency was 26.6 µM (active).

For `COc1cc(CC(C)N)cc2c1OCO2` (stereo unspecified), which “activity change, negative = cytotoxicity” value is on record?
The value was -18.7% [at 95 µM] (inactive).

With `O=C(O)C(F)(F)C(F)(F)C(F)(F)C(F)(F)C(F)(F)C(F)(F)C(F)(F)C(F)(F)C(F)(F)C(F)(F)F` as the compound, how does the “activity change, negative = cytotoxicity” value read?
Its value is 11.7% (inactive).

Which “activity change, negative = cytotoxicity” value does the source give for `CCOC(=O)CBr` here?
The value was 0.753% [at 95 µM] (inactive).

For `O=C(O)C(F)(F)C(F)(F)C(F)(F)C(F)(F)C(F)(F)C(F)(F)C(F)(F)C(F)(F)C(F)(F)F`, which “activity change, negative = cytotoxicity” value is on record?
Its value is 8.17% (inactive).

With `COc1c(C(C)(C)C)cc([N+](=O)[O-])c(C)c1[N+](=O)[O-]` as the compound, how does the “activity change, negative = cytotoxicity” value read?
The value was 6.06% (inactive).

Which “activity change, negative = cytotoxicity” value does the source give for `N#CCc1ccccc1` here?
Its value is 0% [at 95 µM] (inactive).

Which “activity change, negative = cytotoxicity” value does the source give for `CCOP(=O)(OCC)SCCSCC` here?
Its value is 6.35% (inactive).

Experiment: qHTS assay for identifying genotoxic compounds that show differential cytotoxicity against isogenic chicken DT40 cell lines with known DNA damage response pathways - Rev3 mutant cell line (AID 743014); further: nearly all actives have a fitted effect of over 55% in size
Conditions: chicken DT40 Rev3-/- viability, CellTiter-Glo, 40 h; series mostly up to 68.4 µM; activity, negative = cytotoxicity: at the top concentration

Which “activity, negative = cytotoxicity” value does the source give for `O=S(=O)(Cl)c1ccccc1` here?
The value was 0.546% [at 95 µM] (inactive).

Which “activity, negative = cytotoxicity” value does the source give for `C#CCOC(C(=O)OCCN(C)C)(c1ccccc1)c1ccccc1` here?
The value was -18.4% (inactive).

Which “activity, negative = cytotoxicity” value does the source give for `BrCCCCBr` here?
The value was -3.25% (inactive).

Which Potency does the source give for `CCn1cc[n+](C)c1` here?
The Potency was “inactive”.

With `COC(=O)C(Br)CBr` (stereo unspecified) as the compound, how does the “activity, negative = cytotoxicity” value read?
The value was 14.4% (inactive).

Which “activity, negative = cytotoxicity” value does the source give for `N#Cc1ccc(Cl)cc1` here?
The value was 1.3% (inactive).

With `CCN(C)N=O` as the compound, how does the “activity, negative = cytotoxicity” value read?
Its value is -0.118% (inactive).

Which “activity, negative = cytotoxicity” value does the source give for `ClCc1ccccc1` here?
The value was -0.947% (inactive).

Which Potency does the source give for `CC(C)(C)c1cc([N+](=O)[O-])cc([N+](=O)[O-])c1O` here?
The Potency was 21.6 µM (active).

Which Potency does the source give for `CCOP(=O)(OCC)O/C(=C/Cl)c1ccc(Cl)cc1Cl` here?
Its Potency is 23.7 µM (active) and 27.3 µM (active).

Which “activity, negative = cytotoxicity” value does the source give for `C=CCC1([C@H](C)CCC)C(=O)NC(=O)NC1=O` here?
Its value is -19.2% (inactive).

Which “activity, negative = cytotoxicity” value does the source give for `C=CCN1CC[C@]23c4c5ccc(O)c4O[C@H]2C(=O)CC[C@@]3(O)[C@H]1C5` here?
Its value is 2.63% (inactive).

For `COc1nn(C(=O)NS(=O)(=O)c2ccccc2OC(F)(F)F)c(=O)n1C`, which “activity, negative = cytotoxicity” value is on record?
The value was 16.7% (inactive).

With `O=C(O)CC(Cl)C(=O)O` (stereo unspecified) as the compound, how does the “activity, negative = cytotoxicity” value read?
The value was -4.72% [at 95 µM] (inactive).

Which Potency does the source give for `O=C1CN=C(c2ccccc2)c2cc(Cl)ccc2N1CC1CC1` here?
The Potency was 29.8 µM (active) and 64.2 µM (active).

With `C=CC(C)=O` as the compound, how does the “activity, negative = cytotoxicity” value read?
Its value is 0.147% (inactive).

With `CCOc1nc(F)cc2nc(S(=O)(=O)Nc3c(Cl)cccc3Cl)nn12` as the compound, how does the “activity, negative = cytotoxicity” value read?
The value was -2.76% (inactive).

With `O=C(CBr)OCc1ccccc1` as the compound, how does the “activity, negative = cytotoxicity” value read?
Its value is -1.71% (inactive).

Which “activity, negative = cytotoxicity” value does the source give for `C=CC(=O)OC(C)(C)C` here?
The value was 6.08% (inactive).

Which Potency does the source give for `C(=NC1CCCCC1)=NC1CCCCC1` here?
Its Potency is “inactive and 21.7 µM (active)”.

Which “activity, negative = cytotoxicity” value does the source give for `Cn1cc[n+](C)c1` (tested in a mixture with another compound) here?
The value was 13.3% [at 95 µM] (inactive).

Which “activity, negative = cytotoxicity” value does the source give for `CNC(C)Cc1ccccc1OC` (stereo unspecified) here?
Its value is 1.75% (inactive).

With `O=[Se]=O` as the compound, how does the Potency read?
Its Potency is 0.341 µM (active).

For `ClCC(Br)CBr` (stereo unspecified), which “activity, negative = cytotoxicity” value is on record?
The value was 1.16% (inactive).

For `ClCCCCBr`, which “activity, negative = cytotoxicity” value is on record?
Its value is 5.76% [at 95 µM] (inactive).

With `CCOP(=S)(OCC)SCn1nnc2ccccc2c1=O` as the compound, how does the Potency read?
Its Potency is 7.7 µM (active).

Which Potency does the source give for `CC(O)(CS(=O)(=O)c1ccc(F)cc1)C(=O)Nc1ccc(C#N)c(C(F)(F)F)c1` (stereo unspecified) here?
Its Potency is 10.6 µM (active) and 28.3 µM (active).

Which “activity, negative = cytotoxicity” value does the source give for `COc1cc(CC(C)N)cc2c1OCO2` (stereo unspecified) here?
The value was -21.3% [at 95 µM] (inactive).

For `O=C(O)C(F)(F)C(F)(F)C(F)(F)C(F)(F)C(F)(F)C(F)(F)C(F)(F)C(F)(F)C(F)(F)C(F)(F)F`, which “activity, negative = cytotoxicity” value is on record?
Its value is -2.68% (inactive).

Which “activity, negative = cytotoxicity” value does the source give for `CCOC(=O)CBr` here?
Its value is -15.1% [at 95 µM] (inactive).

For `O=C(O)C(F)(F)C(F)(F)C(F)(F)C(F)(F)C(F)(F)C(F)(F)C(F)(F)C(F)(F)C(F)(F)F`, which “activity, negative = cytotoxicity” value is on record?
The value was -20.4% (inactive).

For `COc1c(C(C)(C)C)cc([N+](=O)[O-])c(C)c1[N+](=O)[O-]`, which “activity, negative = cytotoxicity” value is on record?
The value was 9.49% (inactive).

For `N#CCc1ccccc1`, which “activity, negative = cytotoxicity” value is on record?
Its value is -7.06% [at 95 µM] (inactive).

With `CCOP(=O)(OCC)SCCSCC` as the compound, how does the “activity, negative = cytotoxicity” value read?
The value was -1.6% (inactive).

From PubChem BioAssay (Tox21)
